PubChem BioAssay AID868 (SRMLSC, 2007)
The whole screen tested about 190,000 compounds, of which about 3,500 (1.8%) were called active. Only a selection was taken, and actives are over-represented in it overall. Values without a mark were called inactive.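 Rule for the calls: active = inhibition above a set limit, 3 SD over mean compound inhibition (cut at about 8.4% in these data); inactive = the rest.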

test: RAM signaling blockers in budding yeast – dse1pr::URA3 reporter, 5-FOA selection, primary screen (AID 868);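 note: 0% = DMSO-only wells with no growth and 100% = 10 µM 1-NA-PP1 full growth; inhibition rescues growth on 5-FOA so higher OD means more RAM inhibition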; details: S. cerevisiae dse1pr::URA3 reporter, 5-FOA growth OD615, 2 d; at 50 µM; hits give high values; analog-sensitive cbk1-as2 kinase mutant strain

| SMILES | inhibition |
| --- | --- |
| S=c1[nH]nc(CSCc2ccc(Cl)cc2Cl)n1-c1ccccc1 | 4.95% |
| COc1ccc(C(=O)C[n+]2ccc(C)cc2)cc1 | 0.48% |
| COc1ccc(-c2noc(CSc3ccc(C)cc3)n2)cc1 | 2.24% |
| COC(=O)c1nc(NC(=O)c2ccc(C(C)(C)C)cc2)n[nH]1 | -0.27% |
| CCOC(=O)c1cc2occc2n1CC(=O)NC1CCC(C)CC1 (configuration not stated) | 1.74% |
| COc1ccc2c(c1)c(=O)c(C(=O)c1ccc(Cl)cc1)cn2CC(=O)Nc1ccc(F)cc1 | 3.22% |
| C=CCOC(=O)C1=C[C@@H](c2ccccc2)C[C@@H](OCc2ccc(CO)cc2)O1 | 1.5% |
| COc1ccc(C2C=C(c3ccc(Br)cc3)Nc3nc(NS(C)(=O)=O)nn32)cc1 (configuration not stated) | 13.4% (active) |
| CCC(C(=O)Nc1ccc(C(C)C)cc1)c1ccccc1 (configuration not stated) | 3.4% |
| CCC1C/C(=C/c2cccs2)C(=O)/C(=C/c2cccs2)C1 (configuration not stated) | 14.8% (active) |
| O=C(CSc1nc2ccccc2o1)N1c2ccccc2Sc2ccc(Cl)cc21 | 3.58% |
| COCCN(C(=O)C(C)C)c1nnc(-c2ccc(C(C)(C)C)cc2)s1 | 19.7% (active) |
| CCCCc1nc(NCc2ccccc2)c(C#N)c2c1CCCC2 | 8.74% (active) |
| COc1cc(OC)cc(-c2nnc(N(C)C(=O)c3ccncc3)s2)c1 | 0.96% |
| CCNC(=O)NC(=O)C(C)OC(=O)C1CCN(S(=O)(=O)c2ccccc2F)CC1 (configuration not stated) | -0.96% |
| CC(=O)c1ccc(NC(=S)NC(=O)CC(C)C)cc1 | 0.87% |
| c1ccc(CSc2nnc(-c3ccco3)c(-c3ccco3)n2)cc1 | 0.53% |
| O=C1/C(=C/c2cccs2)CCC1C1CCCC1 (configuration not stated) | 2.26% |
| COc1ccc(C(=O)Nc2ccc(S(=O)(=O)Nc3onc(C)c3C)cc2)cc1OC | 2.49% |

| SMILES | inhibition |
| --- | --- |
| CC(=O)NC1C(OCc2ccccc2)OC(COC(C)=O)C(OC(C)=O)C1OC(C)=O (configuration not stated) | 1.66% |
| CCC1=C/C(=C\c2ccc3c(c2)OCO3)C(=O)S1 | 5.39% |
| O=C(Nc1ccc(Sc2ccc(Br)cc2)cc1)c1ccco1 | 9.42% (active) |
| Cc1ccc(NC(=O)c2ccn(C(=O)Nc3ccccc3)n2)c(C)c1 | 1.13% |
| COc1ccccc1Nc1ncnc2c1oc1ccccc12 | 5% |
| CCOC(=O)CSc1nc2c(sc(=S)n2CCc2ccccc2)c(=O)n1Cc1ccco1 | 10.1% (active) |
| COc1ccccc1C1CC(=O)n2c(nc(-c3ccccc3)c2-c2ccccc2)S1 (configuration not stated) | 8.41% (active) |
| O=S(=O)(c1ccc2c(c1)OCCO2)N1CCc2ccccc21 | 2.45% |
| COc1ccc(NC(=O)CN(C)S(=O)(=O)c2ccccc2)cc1OC | 0.34% |
| C=CS(=O)c1sc(Cl)c(N2CCOCC2)c1[N+](=O)[O-] (configuration not stated) | -1.6% |
| COc1cccc(NC(=S)NCc2ccccn2)c1 | 2.63% |
| Cc1cccc(Cn2c(SCCO)nc3c2c(=O)n(C)c(=O)n3C)c1 | 0.88% |
| C/C(=N\NC(=O)c1cccnc1)c1ccc(-n2ccnc2)cc1 | 2.36% |
| C/C(=C\c1ccco1)C1Nc2cccc3cccc(c23)N1 | 8.69% (active) |
| O=C(CN1CCN(c2nc(-c3ccccc3)cs2)CC1)NCc1ccc2c(c1)OCO2 | 0.34% |
| O=C(O)c1ccc(NC(=O)c2cn(-c3ccccc3)nc2-c2ccc(Cl)cc2)cc1 | 6.63% |
| C=CCn1c(CCc2ccc(OC(C)C)cc2)n[nH]c1=S | -0.6% |
| COc1ccc(-c2noc(CN(C)S(=O)(=O)c3ccc(C)cc3)n2)cc1 | 9.12% (active) |
| CCOc1ccc(/C=N/OCC(=O)NCc2cccs2)cc1 | 0.76% |

| SMILES | inhibition |
| --- | --- |
| COc1cccc(NC(=S)NCc2ccco2)c1 | -0.52% |
| CCN=C1S/C(=C\c2cc(Br)ccc2OCC(=O)OCC)C(=O)N1CC | 11.5% (active) |
| COc1ccc(S(=O)(=O)NC(C)C(=O)Nc2cccc([N+](=O)[O-])c2)cc1 (configuration not stated) | 0.38% |
| CC(/C=N/NC(=O)c1cc(-c2ccc3ccccc3c2)n[nH]1)=C\c1ccco1 | 2.36% |
| CCC(CC)C(=O)Nc1ccc(S(=O)(=O)Nc2nccs2)cc1 | 1.58% |
| C/C(CC(=O)N1CCN(C=O)CC1)=N\NC(=O)c1ccc(Br)cc1 | 2.35% |
| CCOC(=O)C1(Cc2cccc(OC)c2)CCCN(S(=O)(=O)c2cccnc2)C1 (configuration not stated) | 0.14% |
| O=C(C(=O)N1CCc2ccccc2C1)N1CCc2ccccc2C1 | -0.82% |
| NC(=O)COC(=O)c1cc(S(=O)(=O)N2CCN(c3ccccc3)CC2)ccc1Cl | 5.02% |
| COc1cccc(C2CC(c3ccccc3)=NN2S(=O)(=O)c2ccccc2)c1OC (configuration not stated) | 2.56% |
| COc1ccc(OC)c(/C=C/C(=O)OCC(=O)Nc2ccc3c(c2)OCCO3)c1 | 7.42% |
| O=C(COC(=O)/C(=C/c1cccs1)c1cccs1)NCc1ccccc1Cl | 14% (active) |
| Cc1ccn(CC(=O)N2N=C(C(F)F)CC2(O)C(F)F)n1 (configuration not stated) | 0.78% |
| Cc1onc(C(=O)NN)c1C(=O)N1CCN(C(c2ccccc2)c2ccccc2)CC1 | 0.14% |
| CCOC(=O)NN1C(=O)c2ccccc2NC1c1ccccc1O (configuration not stated) | -0.54% |
| COc1cc(C=O)c(Br)cc1OCC(=O)NCc1ccccc1 | 3.38% |
| Cc1cccc(C(=O)c2cccc(C)c2)c1 | 1.11% |
| Cc1cccc(N=Nc2c(C)[nH]n(-c3ccccc3)c2=O)c1 | 7.54% |
| Nc1nc(SCc2ccccc2Cl)n[nH]1 | 2.44% |
